{
  "source": "the supplement of paper PMC7261846",
  "system": "Candida albicans SNY425 biofilm",
  "experiment": "biofilm OD600 with compound plus antifungal (OD600 (absorbance)); higher = more biofilm remaining",
  "key": {"[1]": {"conditions": "assay detail: disruption of 24-h mature biofilm (compound + antifungal for a second 24 h)"}, "[2]": {"conditions": "assay detail: sustained inhibition (compound + antifungal during 90-min adherence and 24-h growth)"}},
  "note": "± gives the uncertainty stated by the source.",
  "data": [
    {"smiles": "O=C(O[C@@H]1Cc2c(O)cc(O)cc2O[C@@H]1c1cc(O)c(O)c(O)c1)c1cc(O)c(O)c(O)c1", "note": "[Epigallocatechin gallate] + OC(Cn1cncn1)(Cn1cncn1)c1ccc(F)cc1F [fluconazole] (first compound 12.5 µM)", "values": [
      {"measurement": "biofilm OD600", "setting": "[1]", "result": "0.262 ± 0.011"},
      {"measurement": "biofilm OD600", "setting": "[2]", "result": "0.164 ± 0.01"}
    ]},
    {"smiles": "Nc1ccc(CC(CC(=O)O)C(=O)O)cc1", "note": "[4-Amino-D, L-benzylsuccinic acid] + OC(Cn1cncn1)(Cn1cncn1)c1ccc(F)cc1F [fluconazole] (first compound 12.5 µM)", "values": [
      {"measurement": "biofilm OD600", "setting": "[1]", "result": "0.291 ± 0.009"},
      {"measurement": "biofilm OD600", "setting": "[2]", "result": "0.12 ± 0.0067"}
    ]},
    {"smiles": "CSCCC(C=O)NC(=O)C(CC(C)C)NC(=O)[C@H](CC(C)C)NC(C)=O", "note": "(stereo not given in full) [Calpain Inhibitor II (ALLM)] + CC[C@H](C)C[C@H](C)CCCCCCCCC(=O)N[C@H]1C[C@@H](O)[C@@H](NCCN)NC(=O)[C@@H]2[C@@H](O)CCN2C(=O)[C@H]([C@H](O)CCN)NC(=O)[C@H]([C@H](O)[C@@H](O)c2ccc(O)cc2)NC(=O)[C@@H]2C[C@@H](O)CN2C(=O)[C@H]([C@@H](C)O)NC1=O [caspofungin] (first compound 12.5 µM)", "values": [
      {"measurement": "biofilm OD600", "setting": "[1]", "result": "0.249 ± 0.0042"},
      {"measurement": "biofilm OD600", "setting": "[2]", "result": "0.178 ± 0.0059"}
    ]},
    {"smiles": "CCC[C@@]1(CCc2ccccc2)CC(O)=C([C@H](CC)c2cccc(NS(=O)(=O)c3ccc(C(F)(F)F)cn3)c2)C(=O)O1", "note": "[tipranavir] + CC[C@H](C)C[C@H](C)CCCCCCCCC(=O)N[C@H]1C[C@@H](O)[C@@H](NCCN)NC(=O)[C@@H]2[C@@H](O)CCN2C(=O)[C@H]([C@H](O)CCN)NC(=O)[C@H]([C@H](O)[C@@H](O)c2ccc(O)cc2)NC(=O)[C@@H]2C[C@@H](O)CN2C(=O)[C@H]([C@@H](C)O)NC1=O [caspofungin] (first compound 12.5 µM)", "values": [
      {"measurement": "biofilm OD600", "setting": "[1]", "result": "0.268 ± 0.011"},
      {"measurement": "biofilm OD600", "setting": "[2]", "result": "0.192 ± 0.0071"}
    ]},
    {"smiles": "N[C@H](C(=O)O)[C@@H]1CC(Cl)=NO1", "note": "[Acivicin] + C[C@@H]1[C@H](O)[C@@H](C)/C=C/C=C/C=C/C=C/C=C/C=C/C=C/[C@H](O[C@@H]2O[C@H](C)[C@@H](O)[C@H](N)[C@@H]2O)C[C@@H]2O[C@](O)(C[C@@H](O)C[C@@H](O)[C@H](O)CC[C@@H](O)C[C@@H](O)CC(=O)O[C@H]1C)C[C@H](O)[C@H]2C(=O)O [amphotericin B] (first compound 4 µM)", "values": [
      {"measurement": "biofilm OD600", "setting": "[1]", "result": "0.31 ± 0.0054"},
      {"measurement": "biofilm OD600", "setting": "[2]", "result": "0.181 ± 0.006"}
    ]},
    {"smiles": "CCCC[C@@H](C=O)NC(=O)OC(C)(C)C", "note": "+ C[C@@H]1[C@H](O)[C@@H](C)/C=C/C=C/C=C/C=C/C=C/C=C/C=C/[C@H](O[C@@H]2O[C@H](C)[C@@H](O)[C@H](N)[C@@H]2O)C[C@@H]2O[C@](O)(C[C@@H](O)C[C@@H](O)[C@H](O)CC[C@@H](O)C[C@@H](O)CC(=O)O[C@H]1C)C[C@H](O)[C@H]2C(=O)O [amphotericin B] (first compound 12.5 µM)", "values": [
      {"measurement": "biofilm OD600", "setting": "[1]", "result": "0.259 ± 0.011"},
      {"measurement": "biofilm OD600", "setting": "[2]", "result": "0.188 ± 0.0076"}
    ]},
    {"smiles": "CC(C)C[C@H](NP(=O)(O)O[C@@H]1O[C@@H](C)[C@H](O)[C@@H](O)[C@H]1O)C(=O)N[C@@H](Cc1c[nH]c2ccccc12)C(=O)O", "note": "[Phosphoramidon] + CC[C@H](C)C[C@H](C)CCCCCCCCC(=O)N[C@H]1C[C@@H](O)[C@@H](NCCN)NC(=O)[C@@H]2[C@@H](O)CCN2C(=O)[C@H]([C@H](O)CCN)NC(=O)[C@H]([C@H](O)[C@@H](O)c2ccc(O)cc2)NC(=O)[C@@H]2C[C@@H](O)CN2C(=O)[C@H]([C@@H](C)O)NC1=O [caspofungin] (first compound 12.5 µM)", "values": [
      {"measurement": "biofilm OD600", "setting": "[1]", "result": "0.273 ± 0.012"},
      {"measurement": "biofilm OD600", "setting": "[2]", "result": "0.191 ± 0.013"}
    ]},
    {"smiles": "CC1(C)C[C@@H]1C(=O)N/C(=C\\CCCCSC[C@H](N)C(=O)O)C(=O)O", "note": "[Cilastatin] + CC[C@H](C)C[C@H](C)CCCCCCCCC(=O)N[C@H]1C[C@@H](O)[C@@H](NCCN)NC(=O)[C@@H]2[C@@H](O)CCN2C(=O)[C@H]([C@H](O)CCN)NC(=O)[C@H]([C@H](O)[C@@H](O)c2ccc(O)cc2)NC(=O)[C@@H]2C[C@@H](O)CN2C(=O)[C@H]([C@@H](C)O)NC1=O [caspofungin] (first compound 12.5 µM)", "values": [
      {"measurement": "biofilm OD600", "setting": "[1]", "result": "0.283 ± 0.0048"},
      {"measurement": "biofilm OD600", "setting": "[2]", "result": "0.199 ± 0.02"}
    ]},
    {"smiles": "Cc1c(O)cccc1C(=O)N[C@@H](CSc1ccccc1)[C@H](O)CN1C[C@H]2CCCC[C@H]2C[C@H]1C(=O)NC(C)(C)C", "note": "[nelfinavir] + C[C@@H]1[C@H](O)[C@@H](C)/C=C/C=C/C=C/C=C/C=C/C=C/C=C/[C@H](O[C@@H]2O[C@H](C)[C@@H](O)[C@H](N)[C@@H]2O)C[C@@H]2O[C@](O)(C[C@@H](O)C[C@@H](O)[C@H](O)CC[C@@H](O)C[C@@H](O)CC(=O)O[C@H]1C)C[C@H](O)[C@H]2C(=O)O [amphotericin B] (first compound 12.5 µM)", "values": [
      {"measurement": "biofilm OD600", "setting": "[1]", "result": "0.237 ± 0.0057"},
      {"measurement": "biofilm OD600", "setting": "[2]", "result": "0.112 ± 0.01"}
    ]},
    {"smiles": "CC(C)CCNC(=O)[C@H](CC(C)C)NC(=O)[C@H]1O[C@@H]1C(=O)O", "note": "+ C[C@@H]1[C@H](O)[C@@H](C)/C=C/C=C/C=C/C=C/C=C/C=C/C=C/[C@H](O[C@@H]2O[C@H](C)[C@@H](O)[C@H](N)[C@@H]2O)C[C@@H]2O[C@](O)(C[C@@H](O)C[C@@H](O)[C@H](O)CC[C@@H](O)C[C@@H](O)CC(=O)O[C@H]1C)C[C@H](O)[C@H]2C(=O)O [amphotericin B] (first compound 12.5 µM)", "values": [
      {"measurement": "biofilm OD600", "setting": "[1]", "result": "0.27 ± 0.0079"},
      {"measurement": "biofilm OD600", "setting": "[2]", "result": "0.21 ± 0.0074"}
    ]}
  ]
}
